This is an account of results in PubChem BioAssay AID2676 (National Center for Advancing Translational Sciences (NCATS), 2010).

About 1,100 (0.3%) of roughly 370,000 compounds were called active. Entries that show only a call come without a potency. About 1% were inconclusive and are not listed. Calls come from the whole dose curve; as a rule, active = well fitted activation curve with a large enough effect; inconclusive = small, poorly fitted or top-dose-only effect; inactive = flat fitted curve, though single readings scatter. This excerpt belongs to a sample that is enriched for actives.
Potency is the fitted concentration of half-maximal effect.

Chain of Relaxin receptor 1 (Homo sapiens) (Q9HBX9 whole entry, looked up): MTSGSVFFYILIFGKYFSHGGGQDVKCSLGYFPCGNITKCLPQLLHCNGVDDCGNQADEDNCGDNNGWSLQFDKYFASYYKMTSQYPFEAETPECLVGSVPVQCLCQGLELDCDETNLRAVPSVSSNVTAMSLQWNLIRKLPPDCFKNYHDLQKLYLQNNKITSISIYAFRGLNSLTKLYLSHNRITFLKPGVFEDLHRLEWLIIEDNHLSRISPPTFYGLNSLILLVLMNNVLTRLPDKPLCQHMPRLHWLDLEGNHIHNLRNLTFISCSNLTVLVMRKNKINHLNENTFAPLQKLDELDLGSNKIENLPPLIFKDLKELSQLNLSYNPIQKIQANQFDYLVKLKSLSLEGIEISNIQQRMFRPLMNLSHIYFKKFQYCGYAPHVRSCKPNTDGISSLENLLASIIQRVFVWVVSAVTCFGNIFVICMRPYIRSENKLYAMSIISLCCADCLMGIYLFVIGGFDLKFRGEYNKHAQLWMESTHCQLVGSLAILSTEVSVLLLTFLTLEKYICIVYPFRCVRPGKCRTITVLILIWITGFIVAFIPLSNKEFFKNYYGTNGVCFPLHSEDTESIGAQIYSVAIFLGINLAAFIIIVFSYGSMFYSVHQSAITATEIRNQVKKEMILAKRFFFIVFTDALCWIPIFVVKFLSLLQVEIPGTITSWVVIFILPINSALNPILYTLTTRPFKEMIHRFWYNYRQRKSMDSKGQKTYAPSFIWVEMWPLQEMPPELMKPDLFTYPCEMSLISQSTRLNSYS

The test addresses Relaxin receptor 1 (Homo sapiens) (UniProt Q9HBX9). The test is described as follows: qHTS Assay for Agonists of the Relaxin Receptor RXFP1. Note: nearly all actives have a fitted effect of over 60% in size. As to conditions: HEK293T-RXFP1 cAMP TR-FRET, 30 min; series mostly up to 57.5 µM. The source says:
NIH Chemical Genomics Center [NCGC] NIH Molecular Libraries Probe Production Centers Network [MLPCN] MLPCN Grant: R03 MH085705-01A1 Assay Submitter (PI): Alexander Agoulnik NCGC Assay Overview: The relaxin hormone is involved in the variety of biological functions in normal tissues and diseases. The role of relaxin is well-established in female reproduction and parturition, mammary gland and endometrial development, maintenance of myometrial quiescence during pregnancy. Relaxin signaling through its G protein-coupled receptor (GPCR) RXFP1 results in ECM remodeling through regulation of collagen deposition, cell invasiveness, proliferation and overall tissue homeostasis. […] Recombinant human relaxin (rhRlx) is currently being tested in clinical trials as a protective agent in congestive heart failure, in treating severe preeclampsia, and as an anti-fibrotic agent in systemic sclerosis. Upon relaxin binding RXFP1 activation leads to the activation of adenylate cyclase (AC) via Gs. cAMP will activate PKA, which phosphorylates many signaling proteins. Thus, detection of cAMP increase is an easy and reliable indication of relaxin receptor activation. To screen for agonists of the relaxin receptor, a HEK293T cell line stably transfected with RXFP1 was used. RXFP1 activation was assayed by changes in cAMP levels as detected with a time-resolved fluorescence energy transfer (TR-FRET) cAMP detection kit.
NCGC Assay Protocol Summary: This is a cell-based assay for cAMP second messenger response to screen for agonists of the RXFP1 receptor. The assay was conducted in the presence of a PDE4 inhibitor (Ro 20174). The cells were lysed and the cAMP levels were measured with a TR-FRET cAMP kit. Presence of cAMP in the cell lysate disrupts binding between the cryptate-labeled anti-cAMP and d2-labeled cAMP pair, leading to a decrease in the TR-FRET signal. Data were normalized to the controls for basal activity (buffer only) and 100% activity (29 nM porcine relaxin). The EC50 values were determined from concentration-response data modeled with the standard Hill equation 1536-well assay protocol for the HEK293 RXFP1 cAMP assay: (1) Add 3 ul HEK293 RXFP1 cell culture. 2000 cells/well in DMEM/F12, 10% FBS, 1x Pen/Strep (dispensed offline with MultiDrop Combi). (2) Incubate 16-24 hr at 37C, 5% CO2. (3) Add 1 ul 400uM Ro20174 in DPBS, 0.05% BSA, 0.005% Tween 20. (3) Add 23 nl compounds in DMSO solution. Final concentration was 0.5 - 58 uM. (4) Incubate 30 min at 37C, 5% CO2. (5) Add 1 ul cAMP-d2 in lysis buffer (HTRF cAMP HiRange kit, CisBio). (6) Add 1 ul anti-cAMP antibody-cryptate in lysis buffer (HTRF cAMP HiRange kit, CisBio). (7) Incubate 30 min at room temperature. (6) Detect the assay plate in a ViewLux plate reader (PerkinElmer) with Ex=320 nm, Em1=615 nm and Em2=665 nm. Keywords: relaxin, RXFP1, RXFP2, G-protein coupled receptor, cAMP, agonist, high throughput screening, MLSMR, MLSCN, NIH Roadmap, qHTS and NCGC
On to `CCCS(=O)(=O)c1c(Nc2ccccc2C)sc(C(=O)c2ccccc2)c1N`, for which the Potency entry was “inactive”.

Turning to `Cc1nnc(SCc2cccc(Cl)c2)n(N)c1=O`, the Potency result is “inactive”.

`COc1ccc(S(=O)(=O)NCC(c2ccc(N(C)C)cc2)N2CCCC2)cc1` (centres undefined): the Potency entry was “inactive”.

For `NS(=O)(=O)c1ccc(CCNC(=O)CCCCCn2c(=O)[nH]c3ccccc3c2=O)cc1`, the Potency entry was “inactive”.

In the case of `COCCNC(=O)c1cc(-c2cccc(Cl)c2)on1`, the Potency result was “inactive”.

In the case of `COc1ccccc1OCC(=O)Nc1nnc2n1CCS2`, the Potency result is “inactive”.

On to `Cc1ccc(C)n1-c1nnc(N2CCC(C(=O)NCc3ccccc3Cl)CC2)s1`, for which the Potency entry was “inactive”.

As for `Cc1cc2c(cc3c(SCc4nc(-c5ccccc5)oc4C)nnc(C)n32)o1`, the Potency entry was “inactive”.

`Cc1cc2c(cc3c(SCc4cccc(Cl)c4)nnc(C)n32)o1`: the Potency was 22.4 µM (active).

Take `O=C(CN1CCN(Cc2ccc(Cl)cc2)C1=O)NCc1ccc(F)cc1`: the Potency entry was “inactive”.

On to `O=C(COc1ccc2c3c(c(=O)oc2c1)CCCC3)NCC(O)c1ccccc1` (centres undefined), for which the Potency entry was “inactive”.

For the compound `COc1ccc(CNC(=O)c2cc3c(=O)[nH]c4ccccc4c3s2)cc1`, the Potency result was “inactive”.

As to `Cc1nn(C(=O)c2c(F)cccc2F)c(C)c1S(=O)(=O)N1CCOCC1`, the Potency entry is “inactive”.

As for `CC(C)c1ccc(NC(=O)c2ccc(Cn3nc(N4CCN(c5ccccc5)CC4)ccc3=O)o2)cc1`, the Potency entry is “inactive”.

For the compound `CCc1ccc(-n2c(SCc3cc(=O)n4cc(Br)ccc4n3)nc3[nH]ncc3c2=O)cc1`, the Potency was 20 µM (active).

As for `Fc1ccc(Nc2nc(SCc3ccccc3Cl)nc3ccccc23)cc1`, the Potency entry was “inactive”.

For the compound `CCCCn1c(SCC(=O)N2CCOCC2)nc2c1c(=O)n(C)c(=O)n2C`, the Potency is 15.8 µM (active).

In the case of `FC(F)(F)c1cc(Nc2nc3ccccc3c3nncn23)ccc1Cl`, the Potency result is “inactive”.

With `CCCn1c(=N)n(CC(O)COc2ccccc2OC)c2ccccc21` (centres undefined), the Potency result is “inactive”.

With `O=C(CSc1nccn1C1CCCC1)Nc1cc(C(F)(F)F)ccc1Cl`, the Potency result is “inactive”.

Take `COc1ccccc1CCNC(=O)CSc1nnc2ccc(-c3cccnc3)nn12`: the Potency result is “inactive”.

With `CC(=O)c1ccc(NC(=O)CCc2nc(-c3ccc(C)cc3)no2)cc1`, the Potency entry is “inactive”.

As to `Cc1ccc(NC(=O)CCCn2c(=O)c3cccn3c3ccccc32)cc1Cl`, the Potency result is “inactive”.

In the case of `COC(=O)c1ccc(CSc2ccc3nnc(-c4ccccc4)n3n2)o1`, the Potency result is “inactive”.

Take `COc1ccc(CCNC(=O)CCCCn2c(=O)c3ccccc3n(Cc3ccccc3C)c2=O)cc1OC`: the Potency entry is “inactive”.

`COc1ccccc1-c1nnc(C2CCN(C(=O)c3ccc(Cl)cc3)CC2)o1`: the Potency entry is “inactive”.

Turning to `N#Cc1nc(/C=C/c2ccc(F)cc2)oc1NC1CCCCC1`, the Potency entry is “inactive”.

For the compound `CCOc1ccc(C2C(=O)N(C3CCCCC3)CC(=O)N2CCC2=CCCCC2)cc1OC` (centres undefined), the Potency result is “inactive”.

Turning to `CC1Cc2cc(S(=O)(=O)CCC(=O)Nc3ccc(F)c(Cl)c3)ccc2N1C(=O)C1CC1` (centres undefined), the Potency entry was “inactive”.

On to `COc1ccc(-c2noc(-c3ccc(N4CCN(c5ccccc5)CC4)c([N+](=O)[O-])c3)n2)cc1OC`, for which the Potency entry was “inactive”.

For `O=C(COc1ccc2c3c(c(=O)oc2c1)CCC3)NC1CCCCC1`, the Potency entry was “inactive”.

As for `O=C(CN1C(=O)COc2ccc(S(=O)(=O)N3CCCCCC3)cc21)N1CCN(c2cccc(C(F)(F)F)c2)CC1`, the Potency entry is “inactive”.

On to `O=C(Nc1ccccc1Br)c1cc(CN2CCCC2)on1`, for which the Potency entry was “inactive”.

As for `Cc1c(C)n(Cc2ccc(Cl)cc2)c2ccc(C(=O)NCCc3ccc(S(N)(=O)=O)cc3)cc12`, the Potency entry was “inactive”.

On to `COc1ccccc1/C=C/c1nc(C#N)c(NC(C)c2ccccc2)o1` (centres undefined), for which the Potency entry is “inactive”.

For the compound `COc1ccc(C2=NC3(CCCCC3)N(CC(=O)Nc3ccc(C(C)C)cc3)C2=O)cc1`, the Potency result was “inactive”.

As to `CCCC(=O)Nc1cc2nn(-c3ccccc3)nc2cc1C`, the Potency result was “inactive”.

Consider `COc1ccc(Cn2ccnc2SCC(=O)NCc2ccco2)cc1`, for which the Potency result was “inactive”.

For `CCOC(=O)N1CCc2c(sc(NCc3cccc(F)c3)c2C(=O)Nc2ccccc2OCC)C1`, the Potency result was “inactive”.

Turning to `CCCCOc1ccc(CN2C(=O)C(=O)c3cc(Br)cc(C)c32)cc1OC`, the Potency entry was “inactive”.

Take `CCCSc1ncc(Cl)c(C(=O)Nc2sc3c(c2C(=O)NCCOC)CCCC3)n1`: the Potency entry was “inactive”.

Turning to `COc1ccc2oc(-c3ccc(C)c(NC(=O)c4sc5ccccc5c4Cl)c3)nc2c1`, the Potency result was “inactive”.

As to `COc1cc(Cl)c(NC(=O)C(NS(=O)(=O)c2cccs2)C(C)C)c(OC)c1` (centres undefined), the Potency result is “inactive”.

As for `COc1cccc(-c2nnc3n(CCc4ccccc4)c(=O)c4ccccc4n23)c1O`, the Potency entry is “inactive”.

For the compound `COc1ccc(S(=O)(=O)N2CCOCC2)cc1NC(=O)Cc1c(F)cccc1Cl`, the Potency entry was “inactive”.

For the compound `COc1cccc(C(=O)N(Cc2cccc(Cl)c2)Cc2ccco2)c1`, the Potency result was “inactive”.

As to `Cc1cc(C)c(/C=C/c2onc(C)c2S(=O)(=O)N2CCC(C(=O)Nc3ccc(Cl)cc3C)CC2)c(C)c1`, the Potency result was “inactive”.

As to `Cc1ccc(-n2ncc3c(N4CCC(C(N)=O)CC4)ncnc32)cc1`, the Potency result is “inactive”.

On to `Cc1ccc(-c2cnc(NCc3ccc(C(C)C)cc3)n2C)cc1`, for which the Potency entry is “inactive”.
